Most compounds without a hit are left out; they make up all but 5.3% or so of the library.
VACV Venus inh: qHTS for Stage-Specific Inhibitors of Vaccinia Orthopoxvirus: Venus Reporter Primary qHTS. Potency, µM (series often up to 36.5 µM), for inactives: top-dose activity change, negative = inhibition, hits mostly inhibitors. 0.46% of 330,000 active. Vaccinia virus Venus reporter expression, fluorescence. AID 720580, 2013; calls by dose curve; tested in A549 cells; note: nearly all actives have a fitted effect of over 30% in size
Lassa entry inh: qHTS for Inhibitors of binding or entry into cells for Lassa Virus; 1.2% of 300,000 active; Lassa virus pseudotype entry inhibition, cell reporter; Potency, µM (top dose mostly 37.9 µM), for inactives: top-dose activity change, negative = inhibition, most hits filed as inhibitors; calls by dose curve; tested in HEK293 cells; note: nearly all actives have a fitted effect of over 50% in size
FMDV inh: High Throughput Screening for Foot and Mouth Disease Virus Antivirals; FMDV antiviral cell-based qHTS; Potency, µM (highest dose often 57.9 µM), without a hit: top-dose activity change, negative = inhibition, most hits filed as inhibitors; 1.2% of 410,000 active; AID 1159524, 2015; calls by dose curve; tested in HEK293T cells; note: read-out not given here; nearly all actives have a fitted effect of over 45% in size
VACV mCherry inh: qHTS for Stage-Specific Inhibitors of Vaccinia Orthopoxvirus: mCherry Reporter Primary qHTS; Vaccinia virus mCherry reporter infection, fluorescence; Potency, µM (top dose mostly 36.5 µM), without a hit: top-dose activity change, negative = inhibition, actives largely listed as inhibitors; 0.63% of 310,000 active; AID 720579, 2013; calls by dose curve; tested in A549 cells; note: nearly all actives have a fitted effect of over 35% in size
HCV inh: qHTS Assay for Inhibitors of Hepatitis C Virus (HCV); Huh7.5.1 HCVcc-Cre infection, luciferase reporter, 44 h; Potency, µM (titrated, usually from 41.8 µM), inactives show top-dose activity change, negative = inhibition, hits mostly inhibitors; 3.4% of 340,000 active; AID 651820, 2012; active = well fitted inhibition curve with a large enough effect; inconclusive = small, poorly fitted or top-dose-only effect, or another doubt; inactive = no such curve, though single readings can be large or run the other way
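Whole-lifecycle infectious HCVcc-Cre system; cells 1,000/well, compound then virus (~0.5 moi) added 4 h after plating, 44 h culture. Luciferase read 15 sec following 15 min substrate incubation, room temp.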
Marburg entry inh: qHTS for inhibitors of binding or entry into cells for Marburg Virus | Potency, µM (highest dose often 37.8 µM), without a hit: at the top dose activity change, negative = inhibition, usual class: inhibitors | Marburg virus pseudotyped entry inhibition, cell reporter | 1.8% of 300,000 active; calls by dose curve; tested in HEK293 cells
Starred values were filed as active, the others as inactive; [ ] = remark or other dose. % is set by controls: 0 for no effect and ±100 for the full control effect; potency is the fitted concentration of half-maximal effect.

Results for COC(=O)C1=C(c2ccc(-c3ccccc3)c(F)c2)C[C@@H]2CC[C@H]1N2C(=O)N1CCC(C)CC1 ?
VACV Venus inh: inconclusive; FMDV inh: -6.5%; VACV mCherry inh: -15.6%; HCV inh: inconclusive

What do the screens show for `Oc1ccccc1-c1cc(-c2ccccc2Cl)[nH]n1`?
VACV Venus inh: inconclusive; Lassa entry inh: 10µM*; FMDV inh: -20.4%; VACV mCherry inh: inconclusive; HCV inh: -22.7%; Marburg entry inh: -16.3%

What do the screens show for `CCOC(=O)/C(C)=N/NC(C)=O`?
Marburg entry inh: -17.1%[14.2 µM]

Results for Cc1ccc2nc(Nc3ccc(C)c(C)c3)c3nncn3c2c1 ?
FMDV inh: 17.2%; HCV inh: 22.4µM*; Marburg entry inh: -7.7%

Results for COc1ccc(OC)c2sc(N(CCCN(C)C)C(=O)CCS(=O)(=O)c3ccccc3)nc12 ?
VACV Venus inh: inconclusive; Lassa entry inh: -25.2%; FMDV inh: 35.5µM*; VACV mCherry inh: inconclusive; HCV inh: inconclusive; Marburg entry inh: inconclusive

Results for Cc1ccc(S(=O)(=O)N2CCCCC2)cc1NC(=O)c1cc2ccccc2o1 ?
FMDV inh: -20.1%; HCV inh: 22.4µM*

Results for CCOC(=O)N1CCN(c2ccnc3cc(Cl)ccc23)CC1 ?
VACV Venus inh: -7.0%; Lassa entry inh: 4.1%; FMDV inh: -19.1%; VACV mCherry inh: -4.8%; HCV inh: -4.6%; Marburg entry inh: inconclusive

How did COc1ccc(-c2cc(-c3nc4ccccn4c3NCc3ccccc3)ccc2OC)cc1 do in these assays?
VACV Venus inh: 11.2µM*; FMDV inh: 3.55µM*; VACV mCherry inh: inconclusive; HCV inh: inconclusive

How did O=C(CN1CCCc2ccccc21)N/N=C/c1c(O)ccc2ccccc12 do in these assays?
VACV Venus inh: inconclusive; Lassa entry inh: inconclusive; FMDV inh: inconclusive; VACV mCherry inh: 11.2µM*; HCV inh: 10µM*; Marburg entry inh: inconclusive

What do the screens show for `C#CCCCO/N=C1/C[C@@H](O)[C@@H](O)[C@@H]2[C@@H]3C(=O)N(Cc4ccc5c(c4)OCO5)C(=O)[C@H]3CC[C@@H]12`?
Marburg entry inh: -6.7%[14.2 µM]

How did COc1ccc(-n2c(C)cc(C(=O)COC(=O)c3ccc(O)cc3O)c2C)cc1 do in these assays?
FMDV inh: -24.3%; HCV inh: 10µM*

How did Cc1nonc1OCCN1CCN(c2ccc([N+](=O)[O-])cc2)CC1 do in these assays?
VACV Venus inh: -3.1%; Lassa entry inh: -8.6%[46.1 µM]; FMDV inh: inconclusive; VACV mCherry inh: inactive; HCV inh: inconclusive; Marburg entry inh: inconclusive

What do the screens show for `Cn1c(N)c(C(=O)CSc2nc3ccccc3c(=O)n2CCCN2CCOCC2)c(=O)n(C)c1=O`?
FMDV inh: 6.8%; HCV inh: 18.9%

How did Cc1cccc(NC(=O)C2CCN(C(=O)NCc3ccccc3)CC2)c1C do in these assays?
VACV Venus inh: 0.0%; Lassa entry inh: 21.0%[46.1 µM]; FMDV inh: 27.0%; VACV mCherry inh: -14.9%; HCV inh: 4.3%; Marburg entry inh: 3.4%[46.1 µM]

How did COc1ccc2[nH]c3c(c2c1)CCN1C(=O)C(CC(=O)NCC24CC5CC(CC(C5)C2)C4)C[C@H](C(=O)N2CCCCC2)[C@@]31C (some centres undefined) do in these assays?
VACV Venus inh: inconclusive; FMDV inh: 0.0%; VACV mCherry inh: inconclusive; HCV inh: 25.1µM*

Results for Cc1ccc(-n2ncc(C#N)c2/N=C/N2CCCCCC2)cc1 ?
VACV Venus inh: -7.9%; Lassa entry inh: inconclusive; FMDV inh: inconclusive; VACV mCherry inh: -14.5%; HCV inh: 10µM*; Marburg entry inh: 10.5%

How did Cc1ccc2nc(/C=C/c3ccc(N(C)C)cc3)ccc2c1 do in these assays?
VACV Venus inh: 10.9%; VACV mCherry inh: -1.2%

What do the screens show for `CCOC(=O)c1c(NC(=O)C(C)OC(=O)C2=COCCO2)sc2c1CCCC2` (centres undefined)?
FMDV inh: -27.2%; HCV inh: 12.6µM*

What do the screens show for `CCN1CCCC1CNC(=O)c1cnn(-c2nccc(-c3cccs3)n2)c1C(C)C` (centres undefined)?
VACV Venus inh: -10.0%; FMDV inh: 3.1%; VACV mCherry inh: -21.3%

How did O=C(CSc1nc2ccccc2c(=O)n1CC1CCCO1)Nc1ccccc1 (centres undefined) do in these assays?
VACV Venus inh: -4.5%; Lassa entry inh: 9.5%[46.1 µM]; FMDV inh: 1.9%; VACV mCherry inh: inactive; HCV inh: 4.4%; Marburg entry inh: -6.2%[46.1 µM]

Results for O=C(CC1CCCC1)Nc1ccc(Cl)c(S(=O)(=O)N2CCOCC2)c1 ?
VACV Venus inh: -26.2%; Lassa entry inh: 2.82µM*; FMDV inh: 31.6µM*; VACV mCherry inh: inconclusive; HCV inh: 11.2µM*; Marburg entry inh: inconclusive

What do the screens show for `CN(C)S(=O)(=O)c1cc(NC(=O)CN2CCN(c3ccccc3O)CC2)ccc1Cl`?
VACV Venus inh: -6.0%; Lassa entry inh: 0.562µM*; FMDV inh: 0.0%; VACV mCherry inh: -25.2%; HCV inh: inconclusive; Marburg entry inh: -1.0%

Results for CC(C)c1cc(C(=O)Nc2cc(Cl)ccc2O)no1 ?
VACV Venus inh: -11.7%; Lassa entry inh: inconclusive; FMDV inh: 44.4%; VACV mCherry inh: inactive; HCV inh: 10µM*; Marburg entry inh: inconclusive

How did Cn1nc(-c2ccncc2)nc2c(=O)n(C)c(=O)nc1-2 do in these assays?
VACV Venus inh: 1µM*; VACV mCherry inh: 0.891µM*

What do the screens show for `COc1ccc(CN2CCCC(c3nc(C)ncc3-c3ccc(F)cc3)C2)c(OC)c1OC` (centres undefined)?
VACV Venus inh: -16.4%; FMDV inh: -10.3%; VACV mCherry inh: -12.3%

What do the screens show for `CC(C)c1ccc(NC(=O)c2csnn2)cc1`?
Lassa entry inh: 9.2µM*; FMDV inh: -2.2%; HCV inh: 14.1µM*; Marburg entry inh: inconclusive

What do the screens show for `COC(=O)c1cc(NC(=O)c2ccc(Cn3cc(Cl)cn3)o2)cc(C(=O)OC)c1`?
VACV Venus inh: -1.7%; Lassa entry inh: -3.6%; FMDV inh: inconclusive; VACV mCherry inh: -12.4%; HCV inh: inconclusive; Marburg entry inh: inconclusive

What do the screens show for `Cc1ccc(C2CC(c3ccccc3)=NN2c2ccc(S(N)(=O)=O)cc2)cc1` (centres undefined)?
VACV Venus inh: -10.6%; FMDV inh: -10.7%; VACV mCherry inh: -3.3%

Screening data as filed in PubChem BioAssay.
